Activity calls are given as the source filed them.

Test [1] in a line: binders of probe aFSTL3 on microarray, primary screen, stem cell growth factor project, biochemical, small-molecule microarray, fluorescence 635/667 (AID 1064).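 Note: measures binding of the biotinylated anti-FSTL3 antibody to printed compounds.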 To be noted: higher = more signal.
Test [2] is described as follows: binders from COS7 lysate, DM2A8 probe, primary screen, torsin A project, cell lysate, small-molecule microarray, fluorescence 635/667 (AID 1065). To be noted: higher = more signal, COS7 lysate expressing mutant human TOR1A.
The nature of test [3]: binders of probe aFGF2 on microarray, primary screen, stem cell growth factor project, biochemical, small-molecule microarray, fluorescence 635/667 (AID 1067).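 Note: measures binding of biotinylated aFGF2 protein to printed compounds on slides; z-score merges feature fluorescence and signal-to-noise across triplicate slides.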 To be noted: higher = more signal.
Test [4] in a line: binders of probe aFGF10 on microarray, primary screen, stem cell growth factor project, biochemical, small-molecule microarray, fluorescence 635/667 (AID 1071).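 Note: score merges 667 nm spot intensity and signal to noise from triplicate slides.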 To be noted: higher = more signal.
Test [5] deals with Neurogenic locus notch homolog protein 2 (Homo sapiens) (UniProt Q04721). The test can be described thus: Notch2 binders on small-molecule microarrays, primary screen, biochemical, small-molecule microarray, 635 nm fluorescence, stem cell growth factors (AID 1073). To be noted: Notch2 binding, higher = more signal.
The target in test [6] is Pro-neuregulin-1, membrane-bound isoform (Homo sapiens) (UniProt Q02297). The test can be described thus: NRG1 binders on small-molecule microarrays, primary screen, psychiatric disease protein project, biochemical, small-molecule microarray, fluorescence 635/667 (AID 1075).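 Note: score combines 667 nm spot fluorescence with signal to noise.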 To be noted: NRG1 binding, 635 nm fluorescence, higher = more signal.
In test [7] the test system is Neuregulin-1 EGF-like domain. The test is described as follows: binders of neuregulin-1 EGF-like domain, primary screen, biochemical, small-molecule microarray, 635 nm fluorescence (AID 1081).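 Note: binding of the protein to compounds printed on small-molecule microarray slides.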 To be noted: small-molecule microarray binding, higher = more signal.
A short description of test [8]: FRG1 promoter luciferase signal modulators, primary screen, FRG1 inhibition for FSHD, cell-based, C2C12 myotubes, firefly/Renilla luciferase, luminescence (AID 1084). To be noted: higher = more signal, called active from +8 up or from −8 down.
A short description of test [9]: binders of probe aFST on microarray, primary screen, stem cell growth factor project, biochemical, small-molecule microarray, fluorescence 635/667 (AID 1086).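 Note: score merges 667 nm fluorescence with signal-to-noise of each printed compound spot.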 To be noted: higher = more signal.
The nature of test [10]: binders of probe aHhip on microarray, primary screen, stem cell growth factor project, biochemical, small-molecule microarray, fluorescence 635/667 (AID 1087).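 Note: score merges spot fluorescence at 667nm with spot signal to noise ratio.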 To be noted: higher = more signal.
The test system of test [11] is PRMT1 (protein arginine N-methyltransferase 1). The test can be described thus: PRMT1 binders on small-molecule microarrays, primary screen, biochemical, small-molecule microarray, 635 nm fluorescence (AID 1088).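 Note: binding of Prmt1 protein to compounds spotted on small-molecule microarray slides.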 To be noted: small-molecule microarray binding, higher = more signal.
Test [12] in a line: yeast growth modulation, basal conditions, primary screen, YJM789 clinical isolate, OD600, 24 h (AID 1089).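 Note: growth of clinical yeast isolate S. cerevisiae YJM 789 seeded 1000 cells per well; test concentration not given here.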 To be noted: S. cerevisiae YJM789 growth, higher = more signal, called active from +8 up or from −8 down.
The nature of test [13]: fission yeast growth modulation, primary screen, strain 972, OD600, 24 h, no modulator (AID 1090).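 Note: basal condition with compound alone and no growth modifier present; test concentration not given here.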 To be noted: S. pombe 972 growth, higher = more signal, called active from +8 up or from −8 down.
Test [14] is described as follows: S. cerevisiae growth modulation with rapamycin, primary screen, strain BY4716, OD600, 96 h (AID 1091). Note: test concentration not given here. To be noted: higher = more signal, called active from +8 up or from −8 down.
For test [15], the target named is Torsin-1A-interacting protein 2 (Homo sapiens) (UniProt Q8NFQ8). The test is described as follows: LULL1 binders on small-molecule microarray, primary screen, cell lysate, human LULL1 lysate, 635/667 nm fluorescence (AID 1092).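 Note: score merges per-feature 667 nm fluorescence with signal-to-noise.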 To be noted: hLULL1 lysate binding, 635 nm fluorescence, higher = more signal.
Test [16] is described as follows: E. coli growth modulation, two-sided OD650, primary screen, E. coli filamentation project, strain DRC41, 24 h (AID 1093).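 Note: MC1000 strain lacking acrAB efflux and sulA so SOS filamentation is blocked; test concentration not given here.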 To be noted: OD650, 24 h, higher = more signal, called active from +8 up or from −8 down.
Test [17] can be described thus: small-molecule microarray binders of probe aLefty2, primary screen, biochemical, biotinylated probe, 635/667 nm fluorescence (AID 1094).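 Note: score merges spot fluorescence near 667 nm with spot signal-to-noise ratio.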 To be noted: higher = more signal.
For test [18], the system named is Noggin (protein binding on small-molecule microarray). The test is described as follows: Noggin binders on small-molecule microarray, primary screen, biochemical, 635/667 nm fluorescence (AID 1095).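 Note: score merges 667 nm feature fluorescence with signal to noise over triplicate slides.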 To be noted: 635 nm fluorescence, higher = more signal.
Test [19] has as its target Neurogenic locus notch homolog protein 3 (Homo sapiens) (UniProt Q9UM47). The test is described as follows: NOTCH3 binders on small-molecule microarray, primary screen, biochemical, 635/667 nm fluorescence (AID 1096). To be noted: NOTCH3 binding, 635 nm fluorescence, higher = more signal.
A short description of test [20]: small-molecule microarray binders of probe aEGFR, primary screen, biochemical, biotinylated probe, 635/667 nm fluorescence (AID 1097).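 Note: probe is a biotinylated anti-EGFR antibody binding compounds printed on slides; score combines fluorescence near 667 nm and signal to noise of each spot.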 To be noted: higher = more signal.

Neurogenic locus notch homolog protein 3 (Homo sapiens), sequence (Q9UM47 whole entry, looked up): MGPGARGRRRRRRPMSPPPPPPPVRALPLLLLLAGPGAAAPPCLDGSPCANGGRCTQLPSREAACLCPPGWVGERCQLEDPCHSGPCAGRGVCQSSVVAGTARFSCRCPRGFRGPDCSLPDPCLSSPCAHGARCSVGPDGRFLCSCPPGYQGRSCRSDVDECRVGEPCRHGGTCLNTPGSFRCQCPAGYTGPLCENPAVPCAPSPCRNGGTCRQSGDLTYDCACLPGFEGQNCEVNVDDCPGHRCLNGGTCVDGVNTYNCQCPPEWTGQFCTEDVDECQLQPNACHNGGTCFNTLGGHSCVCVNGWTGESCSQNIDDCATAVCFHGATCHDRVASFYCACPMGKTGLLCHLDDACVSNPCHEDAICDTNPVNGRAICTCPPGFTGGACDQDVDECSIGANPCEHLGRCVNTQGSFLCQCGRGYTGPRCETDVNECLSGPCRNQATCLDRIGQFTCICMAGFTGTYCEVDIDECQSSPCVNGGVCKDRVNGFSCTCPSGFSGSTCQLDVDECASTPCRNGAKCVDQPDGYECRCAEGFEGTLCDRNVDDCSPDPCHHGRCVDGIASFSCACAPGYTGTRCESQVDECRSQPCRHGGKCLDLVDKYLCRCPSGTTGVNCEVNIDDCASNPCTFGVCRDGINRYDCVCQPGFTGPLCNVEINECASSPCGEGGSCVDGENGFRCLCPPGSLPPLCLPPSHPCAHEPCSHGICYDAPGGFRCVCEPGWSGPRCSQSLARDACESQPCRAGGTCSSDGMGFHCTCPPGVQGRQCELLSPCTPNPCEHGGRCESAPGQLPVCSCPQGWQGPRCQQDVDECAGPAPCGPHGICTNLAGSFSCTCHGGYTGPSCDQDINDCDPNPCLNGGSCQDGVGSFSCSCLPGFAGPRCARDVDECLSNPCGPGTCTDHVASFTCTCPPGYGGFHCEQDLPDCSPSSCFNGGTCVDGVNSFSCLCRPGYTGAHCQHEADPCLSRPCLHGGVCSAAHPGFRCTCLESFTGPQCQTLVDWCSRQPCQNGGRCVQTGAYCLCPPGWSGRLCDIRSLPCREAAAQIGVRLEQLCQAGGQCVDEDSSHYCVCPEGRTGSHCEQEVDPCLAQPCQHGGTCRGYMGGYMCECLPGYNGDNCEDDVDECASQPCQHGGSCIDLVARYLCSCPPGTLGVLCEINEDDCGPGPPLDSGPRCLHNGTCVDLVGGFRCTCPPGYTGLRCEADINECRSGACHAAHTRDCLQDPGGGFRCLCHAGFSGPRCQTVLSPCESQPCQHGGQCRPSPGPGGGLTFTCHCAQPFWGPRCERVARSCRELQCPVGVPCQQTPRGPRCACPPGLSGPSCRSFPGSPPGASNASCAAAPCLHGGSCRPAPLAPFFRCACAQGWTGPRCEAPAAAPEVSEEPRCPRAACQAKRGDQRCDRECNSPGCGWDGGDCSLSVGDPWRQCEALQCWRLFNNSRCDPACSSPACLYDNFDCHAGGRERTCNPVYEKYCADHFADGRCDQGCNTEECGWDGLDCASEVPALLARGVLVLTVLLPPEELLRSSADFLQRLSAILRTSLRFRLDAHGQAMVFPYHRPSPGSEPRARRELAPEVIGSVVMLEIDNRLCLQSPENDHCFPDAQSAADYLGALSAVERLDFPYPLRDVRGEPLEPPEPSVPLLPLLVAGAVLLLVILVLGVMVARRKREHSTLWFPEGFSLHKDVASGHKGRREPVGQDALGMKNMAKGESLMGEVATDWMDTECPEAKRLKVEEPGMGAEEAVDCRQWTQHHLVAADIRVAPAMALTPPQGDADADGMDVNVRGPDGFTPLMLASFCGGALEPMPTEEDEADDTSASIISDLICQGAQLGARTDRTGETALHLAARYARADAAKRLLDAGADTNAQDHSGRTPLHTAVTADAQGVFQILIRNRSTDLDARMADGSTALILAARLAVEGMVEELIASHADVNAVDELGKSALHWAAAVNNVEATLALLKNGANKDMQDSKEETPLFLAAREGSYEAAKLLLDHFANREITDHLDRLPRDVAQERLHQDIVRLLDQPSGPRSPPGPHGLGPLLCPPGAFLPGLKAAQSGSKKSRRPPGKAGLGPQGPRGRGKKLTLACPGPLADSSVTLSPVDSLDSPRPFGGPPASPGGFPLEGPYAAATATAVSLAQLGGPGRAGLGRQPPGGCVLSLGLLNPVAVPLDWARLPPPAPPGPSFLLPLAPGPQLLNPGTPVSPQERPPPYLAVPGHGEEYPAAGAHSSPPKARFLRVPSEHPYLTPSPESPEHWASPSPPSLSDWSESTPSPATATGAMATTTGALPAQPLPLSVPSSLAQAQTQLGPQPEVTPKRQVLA
Pro-neuregulin-1, membrane-bound isoform (Homo sapiens), sequence (Q02297 whole entry, looked up, the tested form may be a part, canonical isoform): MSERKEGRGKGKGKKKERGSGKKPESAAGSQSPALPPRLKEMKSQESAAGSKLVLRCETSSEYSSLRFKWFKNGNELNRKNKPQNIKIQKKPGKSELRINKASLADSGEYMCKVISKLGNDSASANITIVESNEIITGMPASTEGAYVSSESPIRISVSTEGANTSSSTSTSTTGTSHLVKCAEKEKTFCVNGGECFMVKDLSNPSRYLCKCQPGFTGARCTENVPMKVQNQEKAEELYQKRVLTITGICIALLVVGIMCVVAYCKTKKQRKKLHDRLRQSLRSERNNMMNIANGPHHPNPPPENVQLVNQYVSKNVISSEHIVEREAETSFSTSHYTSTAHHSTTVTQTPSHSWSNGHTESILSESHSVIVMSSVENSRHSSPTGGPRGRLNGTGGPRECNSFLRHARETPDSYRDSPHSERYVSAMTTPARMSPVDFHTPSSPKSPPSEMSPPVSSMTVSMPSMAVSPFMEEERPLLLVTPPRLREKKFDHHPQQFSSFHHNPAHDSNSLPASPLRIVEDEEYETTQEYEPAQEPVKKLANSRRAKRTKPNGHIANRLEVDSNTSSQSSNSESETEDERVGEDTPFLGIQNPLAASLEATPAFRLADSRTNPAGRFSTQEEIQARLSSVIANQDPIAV
Torsin-1A-interacting protein 2 (Homo sapiens), sequence (Q8NFQ8 whole entry, looked up): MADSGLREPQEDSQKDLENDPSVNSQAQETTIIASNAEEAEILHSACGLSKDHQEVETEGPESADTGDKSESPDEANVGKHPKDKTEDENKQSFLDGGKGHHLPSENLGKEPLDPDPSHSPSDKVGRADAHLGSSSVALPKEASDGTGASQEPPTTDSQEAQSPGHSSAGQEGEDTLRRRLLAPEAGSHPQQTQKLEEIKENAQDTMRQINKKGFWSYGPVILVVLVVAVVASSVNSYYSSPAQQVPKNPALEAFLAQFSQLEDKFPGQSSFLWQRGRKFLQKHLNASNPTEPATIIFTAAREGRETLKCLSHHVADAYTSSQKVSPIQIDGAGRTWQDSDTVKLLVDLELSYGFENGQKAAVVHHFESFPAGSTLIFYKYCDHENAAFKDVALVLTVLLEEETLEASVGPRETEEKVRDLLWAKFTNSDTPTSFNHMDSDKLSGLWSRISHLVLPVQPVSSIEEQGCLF

Consider `NC(=O)NCC#Cc1ccc2c(c1)[C@]1(C(=O)N2)[C@H](c2ccc(O)cc2)N2[C@H](c3ccccc3)[C@H](c3ccccc3)OC(=O)[C@H]2[C@@H]1C(N)=O`, for which the composite z-score was 0.373 in test [1]; -1.07 in test [2]; -0.0925 in test [3]; -0.568 in test [4]; -0.847 in test [5]; -0.283 in test [6]. Moreover, the composite z-score in test [7] is 0.266; in [9], -0.139; in [10], 0.202; in [11], 0.64; in test [15], 1.46; in test [17] it was -0.072. Also, the composite z-score in test [18] is -0.238; in test [19], -1.19; in [20] it was -0.187. In addition, the z-score in [8] is -1.07 (inactive); in test [12], 0.321 (inactive); in [13], 0.736 (inactive); in test [14] it was 0.183 (inactive); in test [16], 0.248 (inactive).

Turning to `COCCCNC(=O)[C@@]1(Cc2ccccc2)COC(c2ccc(OCCCO)cc2)=N1`, the composite z-score in test [1] was 0.0674; in test [2] it was -0.321; in test [3], -0.0745; in [4], 0.821; in test [5], 0.694; in [6], 1.77. The composite z-score in test [7] was 0.99; in test [9] it was 0.696; in test [10] it was -0.135; in test [11] it was 1.49; in test [15], 3.55; in test [17], 0.0634. Besides, the composite z-score in [18] is -0.233; in test [19], 0.117; in test [20], -0.0828. In addition, the z-score in test [8] was -1.02 (inactive); in test [12], -1.29 (inactive); in test [13], -1.98 (inactive); in [14], -1.27 (inactive); in test [16], 1.47 (inactive).

For `CCCCC(=C=CC[C@H](O)c1cccc(OCCO)c1)C[C@H](O)COCc1ccccc1`, the composite z-score in test [1] was -0.0829; in test [2], 0.284; in test [3] it was -0.112; in test [4], 0.205; in test [5], -0.431; in [6] it was -0.491. In addition, the composite z-score in test [7] was 0.794; in test [9], -0.11; in test [10], -0.28; in test [11], 0.494; in test [15], 1.04; in test [17] it was -0.195. Further, the composite z-score in test [18] is -0.0291; in test [19] it was -0.323; in test [20], -0.154. For the same compound, the z-score in [8] was -0.664 (inactive); in test [12] it was -0.646 (inactive); in test [13], -0.586 (inactive); in [14] it was -1.15 (inactive); in test [16], 0.338 (inactive).

For `CC(C)N1C(=O)c2ccccc2[C@](C)(C(=O)O)[C@@H]1c1ccc(CO)cc1`, the composite z-score in test [1] was 0.513; in [2] it was -0.671; in test [3], -0.0255; in test [4], -0.0804; in test [5], -0.663; in test [6] it was 0.752. In addition, the composite z-score was -0.0487 in [7]; 0.112 in test [9]; -0.0708 in [10]; -0.0681 in test [11]; 1.32 in test [15]; -0.0395 in test [17]. For the same compound, the composite z-score in test [18] was -0.615; in [19] it was -0.356; in test [20] it was -0.256. The z-score is 0.726 (inactive) in [8]; -0.0219 (inactive) in [12]; -0.751 (inactive) in test [13]; -1.16 (inactive) in test [14]; -0.156 (inactive) in test [16].

As to `CC(C)CNC(=O)[C@@]1(c2ccc([N+](=O)[O-])cc2)CC(=O)N(C(C)C)[C@@H]1c1ccc(CO)cc1`, the composite z-score in [1] is 0.722; in [2], -0.187; in [3], -0.137; in [4], -0.138; in test [5], -0.205; in test [6], 1.95. Further, the composite z-score in [7] was 0.55; in [9], -0.761; in [10], -0.0252; in test [11], 0.808; in [15], 2.03; in test [17] it was -0.147. The composite z-score in test [18] was -0.641; in test [19] it was -0.143; in [20], -0.13. In addition, the z-score in test [8] was -0.696 (inactive); in test [12] it was -0.655 (inactive); in test [13], -0.182 (inactive); in test [14], -0.812 (inactive); in [16], 0.738 (inactive).
